Results from PubChem BioAssay.
Entries with a potency or affinity are not part of this list. Unmarked numbers belong to inactive results.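 How the source made its calls, unless noted: active means a dose-response fit showing signal loss, with half-maximal concentration no higher than twice the top tested dose; inconclusive means flat fit between 30% and 70% signal loss, or poor fit; inactive means the rest.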

Assay: C. neoformans lysis by adenylate kinase leakage – AK release luminescence, cherry-picks, dose response (AID 687000;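 active means fitted dose curve reaches 40% lysis signal rise at or below the highest valid concentration tested for that sample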;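 further: luminescent detection of adenylate kinase leaking from lysed yeast; 0% = median neutral control signal and 100% = double that signal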)
Conditions: 4 h, 100% = twice the neutral-control signal; series mostly up to 15 µM; lysis activity: at the top concentration

| Structure (SMILES) | lysis activity |
| --- | --- |
| CC(C)CC#Cc1ccc2c(c1)O[C@@H](CN(C)C(=O)C1CCC1)[C@@H](C)CN([C@H](C)CO)S2(=O)=O | -8.58% |
| C[C@@H]1CN([C@@H](C)CO)C(=O)c2cc(NS(=O)(=O)c3ccc(F)cc3)ccc2O[C@@H](C)CCCCO[C@H]1CN(C)S(=O)(=O)c1ccc(F)cc1 | 6.21% |
| Cc1cc(C)c(NC(=O)C(C)N2CCCCCC2)c(C)c1 (centres undefined) | -0.295% |
| COc1ccc(NC(=O)Nc2ccc3c(c2)C(=O)N([C@@H](C)CO)C[C@@H](C)[C@H](CN(C)C(=O)Cc2ccccc2)OCCCC[C@H](C)O3)cc1 | 6.38% |
| COCC#Cc1cnc2c(c1)C(=O)N([C@H](C)CO)C[C@H](C)[C@H](CN(C)C(=O)C1CC1)O2 | -5.56% |

Assay: viability loss in HepG2 hepatoma cells – cell-based, cherry-picks, set 2, cytotoxicity control, dose response (AID 687002)
Conditions: ATP luminescence (CellTiter-Glo), 48 h; series mostly up to 26 µM; activity change, negative = cytotoxicity: at the top concentration

| Structure (SMILES) | activity change, negative = cytotoxicity |
| --- | --- |
| C[C@H]1CCCCO[C@H](CN(C)C(=O)Nc2ccc(F)cc2)[C@@H](C)CN([C@@H](C)CO)C(=O)c2cc(NS(=O)(=O)c3ccc(Cl)cc3)ccc2O1 | 18.5% |
| C[C@@H]1CN([C@@H](C)CO)C(=O)CCCn2cc(nn2)CO[C@@H]1CN(C)C(=O)NC1CCCC1 | -1.61% |
| CNC(=O)C[C@H]1CC[C@H]2[C@@H](COc3ccc(NC(=O)Nc4cccc(C#N)c4)cc3C(=O)N2C)O1 | -13.6% |
| CCC(=O)N(C)C[C@H]1Oc2cc(-c3ccccc3)ccc2S(=O)(=O)N([C@H](C)CO)C[C@H]1C | 4.22% |
| CCCNC(=O)Nc1ccc2c(c1)C(=O)N(C)C[C@H](OC)[C@@H](C)CN(C(=O)CC)[C@@H](C)CO2 | 4.25% |
| O=C(CN1CCOCC1)N1CC[C@@H]2[C@@H](CO)Nc3ccc(-c4ccccc4F)cc3[C@@H]21 | -7.98% |
| CN1C(=O)c2cc(NC(=O)Nc3ccc(Cl)cc3)ccc2OC[C@H]2O[C@@H](CC(=O)NCCN3CCCCC3)CC[C@@H]21 | 3.11% |
| CC(C)NC(=O)Nc1ccc2c(c1)CC(=O)N([C@H](C)CO)C[C@H](C)[C@H](CN(C)S(=O)(=O)c1ccc(Cl)cc1)O2 | 12.6% [at 23.5 µM] |
| COCC(=O)N(C)C[C@@H]1Oc2ncc(C#CCC3CCCC3)cc2C(=O)N([C@@H](C)CO)C[C@H]1C | 13.5% [at 12 µM] |
| CO[C@@H](CN(C)Cc1cc(F)ccc1F)[C@@H](C)CN([C@H](C)CO)S(=O)(=O)c1ccc(F)cc1 | -8.36% |
| C[C@@H]1CN([C@H](C)CO)C(=O)c2cc(/C=C/c3ccccc3)cnc2O[C@@H]1CN(C)S(C)(=O)=O | 8.38% |
| Cc1cc(C)c(NC(=O)C2CCCN2CCO)c(C)c1 (centres undefined) | -6.42% |
| CCCNC(=O)[C@@H]1[C@@H](CO)[C@@H]2Cn3c(cccc3=O)[C@H]1N2C(=O)Nc1cc(F)ccc1F | -12.1% [at 23.5 µM] |
| C[C@H]1CN([C@@H](C)CO)C(=O)c2cccc(NS(=O)(=O)c3cn(C)cn3)c2O[C@@H]1CN(C)CC1CCCCC1 | -0.373% |
| Cc1ccc(C2=NN(C(=O)c3ccc(Br)o3)C(c3ccc(C)cc3)C2)cc1 (centres undefined) | -10.5% [at 30 µM] |
| C[C@@H]1CN([C@@H](C)CO)S(=O)(=O)c2ccc(C#CC3CC3)cc2O[C@H]1CN(C)CC1CCOCC1 | -4.01% |
| COCCNC(=O)C[C@H]1C=C[C@@H](NS(=O)(=O)c2ccc(C)cc2)[C@H](CO)O1 | 14.3% |
| C[C@@H]1CCCCO[C@H](CN(C)Cc2ccncc2)[C@@H](C)CN([C@@H](C)CO)C(=O)c2cc(NC(=O)Nc3ccccc3)ccc2O1 | 0.809% |
| C[C@@H]1CN([C@@H](C)CO)C(=O)Cc2cc(NC(=O)Nc3cccc4ccccc34)ccc2O[C@@H]1CN(C)S(=O)(=O)c1cccs1 | 0.751% |
| CNC[C@@H]1Oc2cc(Br)ccc2S(=O)(=O)N([C@H](C)CO)C[C@H]1C | 13.9% |

| Structure (SMILES) | activity change, negative = cytotoxicity |
| --- | --- |
| C[C@@H]1CN([C@H](C)CO)S(=O)(=O)c2ccc(C#Cc3ccc(F)cc3)cc2O[C@H]1CN(C)C(=O)NC1CCCC1 | 53.1% |
| CC1CCCCN1C(=O)CSc1nc(C2CC2)nc2c1cnn2-c1ccccc1 (centres undefined) | -1.93% |
| O=C(c1cccc(Br)c1)N1CCN(c2ccccn2)CC1 | 9.51% |
| CC(=O)NNC(=O)CSc1nnc(-c2ccccc2)c(-c2ccccc2)n1 | -4.78% |
| C[C@H](CO)N1C[C@H](C)[C@H](CN(C)C(=O)Nc2ccc3c(c2)OCO3)Oc2ncc(-c3ccc(F)cc3)cc2C1=O | 3.12% |
| O=C(Nc1ccccc1)N1CCCCN2[C@H](CO)[C@@H](c3ccc(C#CC4CC4)cc3)[C@@H]2C1 | 2.67% |
| CCCN1C[C@H](C)[C@@H](OC)CN(C)C(=O)c2cc(NC(=O)c3cccc(F)c3)ccc2OC[C@H]1C | -13.3% |
| CCC(=O)N[C@@H]1C=C[C@H](CC(=O)NCC2CCCCC2)O[C@H]1CO | 21.6% |
| O=C(C1CCOCC1)N1CC[C@@H]2[C@H]1c1cc(Br)ccc1N[C@@H]2CO | 15% |
| O=C(C[C@H]1CC[C@@H](NC(=O)c2ccc3c(c2)OCO3)[C@@H](CO)O1)NCc1ccc(F)cc1 | -2.76% |
| O=C(C[C@H]1CC[C@H]2[C@@H](COC[C@@H](O)CN2C(=O)c2ccc(F)cc2)O1)N1CCOCC1 | 1.07% |
| COc1cccc(-c2cn(CC[C@@H]3CC[C@H](NC(C)=O)[C@@H](CO)O3)nn2)c1 | -7.16% |
| CC1=C(C(=O)OCc2ccccc2)C(c2ccccc2)NC(=O)N1 (centres undefined) | 11.1% |
| CC(C)NC(=O)N1CC[C@@H]2[C@@H](CO)N(C)c3ccc(-c4cccc(F)c4)cc3[C@@H]21 | 3.55% [at 23.5 µM] |
| CC(C)CC#Cc1ccc2c(c1)O[C@@H](CN(C)C(=O)C1CCC1)[C@@H](C)CN([C@H](C)CO)S2(=O)=O | 33.2% |
| C[C@@H]1CN([C@@H](C)CO)C(=O)c2cc(NS(=O)(=O)c3ccc(F)cc3)ccc2O[C@@H](C)CCCCO[C@H]1CN(C)S(=O)(=O)c1ccc(F)cc1 | 20% |
| Cc1cc(C)c(NC(=O)C(C)N2CCCCCC2)c(C)c1 (centres undefined) | -5.33% |
| COc1ccc(NC(=O)Nc2ccc3c(c2)C(=O)N([C@@H](C)CO)C[C@@H](C)[C@H](CN(C)C(=O)Cc2ccccc2)OCCCC[C@H](C)O3)cc1 | 24.3% |
| COCC#Cc1cnc2c(c1)C(=O)N([C@H](C)CO)C[C@H](C)[C@H](CN(C)C(=O)C1CC1)O2 | -15.4% |
